In PubChem BioAssay AID686979 (National Center for Advancing Translational Sciences (NCATS), 2013):
In all, about 420,000 compounds went through this assay and about 50,000 (12%) were called active. Entries that show only a call come without a potency. Roughly 26% stayed inconclusive and do not appear here. The call rests on the fitted dose curve; in most records, active means well fitted inhibition curve with a large enough effect; inconclusive means small, poorly fitted or top-dose-only effect; inactive means flat fitted curve, though single readings scatter. The sample as a whole holds a higher share of actives than the screen did.

Assay: qHTS for Inhibitors of human tyrosyl-DNA phosphodiesterase 1 (TDP1): qHTS in cells in presence of CPT; further: nearly all actives have a fitted effect of over 55% in size
Settings: chicken DT40 Tdp1-/-;hTDP1 cells + 20 nM CPT, ATP luminescence, 48 h; series mostly up to 46.2 µM
Outline: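 Chicken DT40 Tdp1-/- cells complemented with human TDP1, 400 cells/well, exposed to compounds plus 20 nM camptothecin for at least 48 h at 37 C; viability read as ATP content by CellTiter-Glo luminescence.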
Potency means the concentration at half of the fitted maximal effect.

| Structure (SMILES) | Potency | activity change, negative = growth inhibition |
| --- | --- | --- |
| O=C(NNS(=O)(=O)Cc1ccccc1)c1ccc([N+](=O)[O-])cc1 | inactive |  |
| CN(CC(=O)Nc1ccccc1F)CC(=O)Nc1ccccc1Br | inactive |  |
| CS(=O)(=O)N1CCN=C1SCc1ccc(F)cc1 | inactive |  |
| CCc1ccccc1NS(=O)(=O)c1ccc2nc(-c3ccccc3)[nH]c2c1 | 20.6 µM (active) |  |
| COCCn1c(C)cc(C(=O)CSc2nc3ccccc3c(=O)n2C(C)COC)c1C (stereo not drawn) | 20.6 µM (active) |  |
| C#CCOCCOCCOCCNc1nc(N2CCN(C(=O)Cn3cc(CCO)nn3)CC2)nc(N2CCN(C(=O)Cn3cc(CCCN=C(N)N)nn3)CC2)n1 | inactive |  |
| COc1ccccc1OCC(=O)Nc1ccccc1C(=O)NC1CC1 | inactive |  |
| Cc1ccccc1-c1nc(SCC(=O)N(C)c2ccccc2)c2c(=O)n(C)c(=O)n(C)c2n1 | 20.6 µM (active) |  |
| O=C1c2ccccc2C2=Nc3ccccc3SC(c3ccccc3F)C12 (stereo not drawn) | 14.6 µM (active) |  |
| CC(C)(C)N(CC#CCC(O)(c1ccccc1)C1CCCC1)CCO (stereo not drawn) | inactive |  |
| CCCCc1nc(NCc2ccccc2)c(C#N)c2c1CCCC2 | inactive |  |
| COC(=O)CSc1nccc(-c2cccs2)n1 | inactive |  |
| COc1ccc(-c2nnc3n2CCCCC3)cc1 | inactive |  |
| CCOc1ccc(-c2nc(C)sc2CC(=O)O)cc1 | inactive |  |
| CNc1ccc([N+](=O)[O-])cc1C(=O)O | inactive |  |
| Nc1cc(N)nc(SCc2ccc(Cl)cc2)n1 | inactive |  |
| Cc1[nH]c2c(C(=O)NCC3Cc4cccc(-c5cccnc5)c4O3)cccc2c1C (stereo not drawn) |  | -3.45% [at 9.04 µM] (inactive) |
| COC(=O)c1ccc(-c2nc3cc(NC(C)=O)ccc3o2)cc1 | inactive |  |
| Cc1ccc(C)c(NC(=O)CN(C)C(=O)c2ccc3ncsc3c2)c1 | inactive |  |
| N[C@@H](Cc1ccccc1)C(=O)N1CCC(C(=O)NCC(=O)Nc2ccc(F)cc2)CC1 | inactive |  |
| Cc1ccc(NC(=O)NC(=O)CSc2nnc(-c3ccc(OC(F)F)cc3)n2N)c(C)c1 | inactive |  |
| CCc1nc2cccnc2n1-c1ccc(C(=O)O)cc1 | inactive |  |
| Cc1ccc(S(=O)(=O)C2(S(=O)(=O)c3ccc(C)cc3)CCCC2)cc1 | 7.31 µM (active) |  |
| COCCN1C(=O)C(=O)/C(=C(/O)c2ccc(S(=O)(=O)N3CCCCC3)cc2)C1c1ccc(OC)c(OC)c1 (stereo not drawn) | inactive |  |
| Nc1ncnc2c1ncn2[C@@H]1O[C@H](CNC(=O)[C@H](N)Cc2cccnc2)[C@@H](O)[C@H]1O | inactive |  |
| CC1=C(C(=O)N(C)C)CC(CC(=O)NCCN2CCOCC2)C(=O)N1Cc1ccccc1 (stereo not drawn) | inactive |  |

| Structure (SMILES) | Potency | activity change, negative = growth inhibition |
| --- | --- | --- |
| CCOc1ccc(-c2cc3nc(C4CCN(C(=O)OC(C)(C)C)CC4)c(C(=O)Nc4cccc(CC)c4)cn3n2)cc1 | 23.1 µM (active) |  |
| O=C1CN(C(=O)COC(=O)/C=C/c2ccc(F)cc2)c2ccccc2N1 | inactive |  |
| C[C@H]1CCC(=O)N([C@H](CSc2ccccc2)Cc2ccccc2)CC1 | inactive |  |
| O=C(Nc1ccccc1)N1CCC(C(=O)N2CCN(Cc3ccccc3)CC2)CC1 | inactive |  |
| Cc1ccccc1-c1nc(C#N)c(NCc2ccco2)o1 | inactive |  |
| N#Cc1nc(-c2ccc(OCc3ccccc3)cc2)oc1NCCCN1CCOCC1 | 20.6 µM (active) |  |
| CC(C)Nc1nnc(SCC(=O)/C=C2\N(C)c3ccccc3C2(C)C)s1 | 16.4 µM (active) |  |
| C/C(=N/NS(=O)(=O)c1ccccc1)c1ccc(NC(=O)C(F)(F)F)cc1 | inactive |  |
| Cc1ccc(NC(=O)Cn2sc3ccccc3c2=O)cc1 | 4.61 µM (active) |  |
| Cc1ccsc1C(=O)NCCc1ccco1 | inactive |  |
| CCN(CC)c1ccc2c(Nc3ccccc3)c(C=O)c(=O)oc2c1 | inactive |  |
| CCC(O)CNc1nc(-n2nc(C)cc2C)nc2sc3c(c12)CC(C)(C)OC3 (stereo not drawn) | 11.6 µM (active) |  |
| Nc1ccccc1-c1nc2ccncc2[nH]1 | inactive |  |
| COc1ccccc1C(=O)NCCn1cc(SCC(=O)NCc2ccco2)c2ccccc21 | inactive |  |
| COCCCNC(=O)C1CCN(c2ccc(N3CCOCC3)nn2)CC1 | inactive |  |
| COc1ccc(CCNS(=O)(=O)c2cccc([N+](=O)[O-])c2)cc1 | inactive |  |
| CCOC(=O)N1CCN(C(=O)c2ccccc2N(Cc2ccccc2)S(=O)(=O)c2ccc(OC)cc2)CC1 | 2.91 µM (active) |  |
| COc1ccc(Cl)cc1NC(=O)CN1CCN(C(=O)N2CCOCC2)CC1 | inactive |  |
| CCn1c(=O)c2ccccc2n(CC(=O)N2CCCc3ccccc32)c1=O | inactive |  |
| CC(C)Oc1ccc(CCC(=O)NNC(=S)NCc2ccccc2)cc1 | inactive |  |
| O=C(COC(=O)c1ccc([N+](=O)[O-])o1)NC12CC3CC(CC(C3)C1)C2 | inactive |  |
| CN1/C(=C\C(=O)c2cccnc2Cl)C(C)(C)c2ccccc21 | 20.6 µM (active) |  |
| CCN(CC)N=Nc1cccc(NC(C)=O)c1 | 11.6 µM (active) |  |
| Cc1cccc(NC(=O)Cn2c(=O)n(CCC(C)C)c(=O)c3cccnc32)c1 | inactive |  |
| O=C(CCN1CCCCC1)Nc1ccc(F)c(F)c1 | inactive |  |
| COc1ccc(-c2cn(-c3ccc(C)cc3)c(=O)n2CC(=O)Nc2ccc(OC)c(OC)c2)cc1 | inactive |  |

| Structure (SMILES) | Potency | activity change, negative = growth inhibition |
| --- | --- | --- |
| CCOC(=O)c1c(S(=O)(=O)Nc2ccc(CN3CCC(C)CC3)cc2)c(C)n(C)c1C | inactive |  |
| CC1(C)CC(N(Cc2ccccc2)C(=O)Cc2ccccc2)CCO1 (stereo not drawn) | inactive |  |
| Cc1ccc(S(=O)(=O)N2CCN(C(=O)COC(=O)CNC(=O)c3ccc(C(C)(C)C)cc3)CC2)c(C)c1 | inactive |  |
| Brc1ccc(-c2noc(-c3ccccc3)n2)o1 | inactive |  |
| COc1ccc(NC(=O)N2CC3(CCN(C(C)=O)CC3)C2)cc1 | inactive |  |
| Cc1ccc(-c2nnc(CN3CCN(C)CC3)o2)cc1 | inactive |  |
| Nc1nc(N)c(N=O)c(N)n1 | inactive |  |
| O=C(Nc1ccc(F)cc1)N1CCN(c2ccc(F)cc2)CC1 | inactive |  |
| O=C(OCC(=O)N1CCc2ccccc21)C1CCCN1S(=O)(=O)c1ccc(Cl)cc1 (stereo not drawn) | inactive |  |
| O=[N+]([O-])c1ccc(N2CCNCC2)cc1NCc1cccnc1 | inactive |  |
| O=C(CCc1nnc(Cc2ccc3c(c2)OCO3)o1)NCCc1ccccc1Cl | 11.6 µM (active) |  |
| c1ccc2cc3[nH]c(CN4CCCCC4)nc3cc2c1 | inactive |  |
| O=S1(=O)C=C(SCCN2CCCC2)c2ccccc21 | inactive |  |
| COc1ccc(CC(=O)N2N=C(C)CC2(O)C(F)(F)F)cc1 (stereo not drawn) | 2.91 µM (active) |  |
| COc1ccc(NC(=O)CNc2cc(S(=O)(=O)N3CCOCC3)ccc2N2CCOCC2)c(OC)c1 | inactive |  |
| Cc1cc(C)c2c(NC(=O)C3CC3)nn(C)c2n1 | inactive |  |
| O=C(c1ccncc1)c1ccc([N+](=O)[O-])cc1 | inactive |  |
| S=C(c1ccccc1)N1CCCC1 | inactive |  |
| O=C(O)C1CC=C(Cl)CC1C(=O)NCc1ccccc1 (stereo not drawn) | inactive |  |
| O=[N+]([O-])c1ccccc1SNc1ccccn1 | 20.6 µM (active) |  |
| COc1ccccc1/C=C1\SC(=O)N(CCC(=O)N(C)C2CCS(=O)(=O)C2)C1=O (stereo not drawn) | inactive |  |
| COc1ccc2oc(=O)cc(CN3CCOCC3)c2c1 | inactive |  |
| COc1ccc(CCNC(=O)COC(=O)c2cc(=O)c3ccccc3o2)cc1 | inactive |  |
| O=C(NC1CCCC1)c1ccc(Br)s1 | inactive |  |
| Cc1ccc(S(=O)(=O)c2nnn3c2nc(N2CCN(c4ccccn4)CC2)c2ccccc23)cc1 | inactive |  |
| Cc1ccc2nc(NC(=O)c3nc(SCc4ccccc4F)ncc3Cl)sc2c1 | inactive |  |

| Structure (SMILES) | Potency | activity change, negative = growth inhibition |
| --- | --- | --- |
| Cc1ccc(NC(=O)C2CCC(C(C)(C)C)CC2)cc1S(=O)(=O)N1CCOCC1 (stereo not drawn) | 13 µM (active) |  |
| CCN(/N=C/c1ccccc1)c1cc(=O)n(C)c(=O)[nH]1 | inactive |  |
| CCCCCCCCCCOC(=O)Cn1c(COc2cccc(OC)c2)[n+](C)c2ccccc21 | 2.31 µM (active) |  |
| Cc1csc(NC(=O)c2ccc(C)s2)n1 | inactive |  |
| OCC1(Cc2ccccc2C(F)(F)F)CCN(Cc2cccc3cnccc23)CC1 | inactive |  |
| COC(C)C(C(=O)OCC1=CCN2CC[C@H](O)[C@@H]12)C(C)C (stereo partly drawn) |  | -27.6% [at 9.04 µM] (inactive) |
| Cc1ccc(S(=O)(=O)N(Cc2ccccc2)c2ccccn2)cc1[N+](=O)[O-] | inactive |  |
| Oc1cc(O)c2c(c1)OC(c1ccc(O)c(O)c1)C(O)C2 (stereo not drawn) | inactive |  |
| CCOCCOC(=O)C1=C(C)N(C)C(=O)NC1c1ccccc1F (stereo not drawn) | inactive |  |
| COc1ccc(S(=O)(=O)N2CCCC2CNC(=O)C(=O)NC2CC2)cc1 (stereo not drawn) | inactive |  |
| COc1ccc(C)cc1S(=O)(=O)Nc1cccc(Cl)c1Cl | inactive |  |
| CCC(NC(=O)c1cc(COc2ccc(F)c(F)c2)on1)c1ccncc1 (stereo not drawn) | 20.6 µM (active) |  |
| COc1cccc(OCC(=O)NCCS(=O)(=O)N2CCN(c3ccccc3)CC2)c1 | inactive |  |
| CCc1nnc(NC(=O)CCCSc2nc3ccccc3[nH]2)s1 | inactive |  |
| COc1cc2c(cc1CNC[C@H]1O[C@@H](n3cnc(C(N)=O)n3)[C@H](O)[C@@H]1O)OCO2 | inactive |  |
| O=C(NCCc1ccccc1)C(=O)NCC1OCCN1S(=O)(=O)c1cccs1 (stereo not drawn) | inactive |  |
| NC(=O)c1ccc(N2CCCC2)nc1 | inactive |  |
| Cc1cc(=O)c2ccc(NC(=O)c3ccccc3)cc2[nH]1 | inactive |  |
| CC(=O)c1cc(-c2ccccc2)n(CC(=O)NC2CCCCC2)c1C | inactive |  |
| CCN1CCN(C(=O)N(Cc2ccc(Cl)cc2)S(=O)(=O)c2ccc(C)cc2)CC1 | inactive |  |
| COc1cc(OC)cc(C(=O)Nc2ccc(S(=O)(=O)Nc3cc(C)on3)cc2)c1 | inactive |  |
| Cn1c(CCc2ccccc2)nnc1SCC(N)=O | inactive |  |
| Cc1ccc(CNC(=O)CSc2nnc3c(n2)[nH]c2ccc(F)cc23)cc1 | inactive |  |
| CC(=O)N(C)c1ccc(NC(=O)Nc2cccc3ccccc23)cc1 | inactive |  |
| CCCCc1ccc(NC(=S)NCCCN2CCOCC2)cc1 | inactive |  |
